In all, about 420,000 compounds went through this assay and about 64,000 (15%) were called active. Not shown: some 27% with an inconclusive outcome. The call rests on the fitted dose curve; in most records, active means well fitted inhibition curve with a large enough effect; inconclusive means small, poorly fitted or top-dose-only effect; inactive means flat fitted curve, though single readings scatter. Only a sample is shown.
test: qHTS for Inhibitors of human tyrosyl-DNA phosphodiesterase 1 (TDP1): qHTS in cells in absence of CPT; settings: DT40 Tdp1-/- hTDP1 cells, no CPT, ATP luminescence, 48 h; activity change, negative = growth inhibition: at 46.2 µM (top of the series); further: nearly all actives have a fitted effect of over 55% in size
Summary of the method: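 Chicken DT40 Tdp1-/- cells complemented with human TDP1, screened without camptothecin (DMSO vehicle only), 400 cells/well. Compounds pin-transferred, cells incubated at 37 °C for at least 48 hr. Growth read as ATP-dependent luminescence (CellTiter-Glo, 30 min at RT).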
On the % scale 0 is the no-effect control and ±100 the full control effect; potency means the concentration at half of the fitted maximal effect.

Compound | activity change, negative = growth inhibition | Potency
N=C(N)SCc1cccc2ccccc12 | – | 20.6 µM (active)
O=C1OCC2=C1C(c1ccccc1)CC(=O)N2c1cccc(F)c1 (stereo not drawn) | -21.1% (inactive) | –
CC(=O)OCC1(O)CC23CCC4c5ccoc5CCC4(C)C2CCC1C3 (stereo not drawn) | – | 14.6 µM (active)
CCOc1c(OC)cc(C2C(C#N)=C(N)Oc3n[nH]c(-c4ccncc4)c32)cc1OC (stereo not drawn) | -6.03% (inactive) | –
CC(=O)c1ccc(NC(=S)N(Cc2ccccc2)C(C)C2CC2)cc1 (stereo not drawn) | -18.9% (inactive) | –
O=C(COc1ccccc1O)NC1CCCC1 | -8.81% (inactive) | –
CC(Oc1ccccc1)C(=O)N[C@@H]1C(=O)N2[C@@H]1SC(C)(C)[C@@H]2C(=O)O (stereo partly drawn) | -3.68% [at 21.1 µM] (inactive) | –
CCOC(=O)c1oc2c(CN3CCN(CCO)CC3)c(O)c(CC)cc2c(=O)c1-c1nc2ccccc2s1 | -7.24% (inactive) | –
COc1ccccc1N(CC(=O)N/N=C(\C)c1ccccc1O)S(=O)(=O)c1ccc(C)cc1 | – | 1.64 µM (active)
CCCCC1=CC2=CC(=O)C(C)(OC(=O)CC)C(=O)C2=CN1CCCOC(C)C (stereo not drawn) | 5.48% (inactive) | –
N#C/C(=C(\O)C(F)(F)F)c1nnc2n1CCCCC2 | -0.657% (inactive) | –
Cc1cc(F)ccc1NC(=S)NCCc1ccccc1 | -10.9% (inactive) | –
Cc1nnc(SCC(=O)Nc2cccc(N)c2)n1-c1ccccc1 | -23.3% (inactive) | –
CC(=O)N1CC(=O)N(CC(=O)Nc2ccc(Br)cc2)C1=S | -22.6% (inactive) | –
CCOC(=O)c1c(C)c(C(=O)NCCc2ccc(S(N)(=O)=O)cc2)c(C)n1CC | -20.4% (inactive) | –
Fc1ccc(CSc2nc(NCc3ccccc3)c3ccccc3n2)cc1 | – | 16.4 µM (active)
CC(=O)Nc1ccc(CC#N)cc1 | 10.2% (inactive) | –
COc1cccc(C(=O)Nc2ccc3oc(-c4ccc5ccccc5c4)nc3c2)c1 | – | 10.3 µM (active)
COc1ccc(OC)c(NC(=O)Cn2c(=O)n(Cc3ccccc3)c(=O)c3ccccc32)c1 | -29.5% (inactive) | –
CCOC(=O)c1sc2nc(SC)nc(-c3ccccc3)c2c1N | -8.81% (inactive) | –
CC(=O)Nc1nc2c(s1)C(=O)NCC(C)(C)C2 | 5.92% (inactive) | –
Cc1ccccc1-n1cc(CNC(=O)C2CCC(=O)N(C3CC3)C2)cn1 (stereo not drawn) | -13.9% (inactive) | –
COc1ccc(S(=O)(=O)N2CCN(CC(=O)N3c4ccccc4CC3C)CC2)cc1OC (stereo not drawn) | -5.83% (inactive) | –
COc1ccccc1C(=O)Nc1ccnn1C1CCN(C(=O)C(C)(C)C)CC1 | -15.1% (inactive) | –
CCOc1ccc(NC(=O)c2ncoc2-c2ccco2)cc1 | -37.2% (inactive) | –
Cc1ccc(C2=CSC3=NS(=O)(=O)CCN23)cc1C | -17.4% (inactive) | –

Compound | activity change, negative = growth inhibition | Potency
COc1ccc(-n2c(C)csc2=S)cc1 | -9.93% (inactive) | –
Cc1cnc(CN(C)C(=O)C2CCC(=O)N(CCc3cccc(F)c3)C2)[nH]1 (stereo not drawn) | 22.2% (inactive) | –
COc1ccc(OC)c(Nc2nc(-c3ccc(O)c(O)c3)cs2)c1 | – | 1.16 µM (active)
O=C(NCc1ccccn1)c1c(O)c2c([nH]c1=O)CCCC2 | -7.3% (inactive) | –
Cc1oc(C(N)=O)cc1COc1ccc(C(N)=O)cc1 | -8.07% (inactive) | –
O=C(CSCC(=O)Nc1cccc([N+](=O)[O-])c1)Nc1ccccc1 | -19.4% (inactive) | –
Cc1ccc(S/C(=N\S(=O)(=O)c2ccc(Cl)cc2)c2ccccc2)cc1 | – | 10.3 µM (active)
Cc1cc(-c2ccnc(-n3ncc(C(=O)NCCc4ccncc4)c3C)n2)c(C)s1 | -20.8% (inactive) | –
Cc1ccc(Cl)cc1N1CCN(C(=O)c2cccn3c(=O)c4cc(Cl)ccc4nc23)CC1 | -1.72% (inactive) | –
COc1ccc(Cl)cc1NC(=O)NCC1CCN(Cc2ccccc2F)CC1 | -0.532% (inactive) | –
Cc1cc(C)nc(NC(=O)C(C)N2C(=O)c3ccccc3C2=O)n1 (stereo not drawn) | -11.5% (inactive) | –
CCOC(=O)c1sc(NC(=O)COc2ncnc3ccccc23)c(C(=O)OCC)c1C | -28% (inactive) | –
Cc1cc(C)cc(NS(=O)(=O)c2ccc(-c3cc(C)no3)s2)c1 | – | 2.59 µM (active)
Cc1cc(C)c(S(=O)(=O)N(C)CC(=O)NCC2CCCO2)c(C)c1 (stereo not drawn) | -13.3% (inactive) | –
COc1ccc(NC(=O)COC(=O)CNC(=O)C2CCCCC2)cc1 | -12% (inactive) | –
O=C(c1cc(=O)c2ccccc2o1)N1CCN(c2ccccc2)CC1 | 13.6% (inactive) | –
Cc1cc(=O)oc2cc(OC(C)C(=O)NCCc3ccc(S(N)(=O)=O)cc3)ccc12 (stereo not drawn) | 15.8% (inactive) | –
O=C(CSc1ccc(C(F)(F)F)cc1[N+](=O)[O-])NCCOc1ccccc1 | -16.7% (inactive) | –
COc1cccc(CNC(=O)CCC2CCCN(C(=O)c3cc(C)[nH]n3)C2)c1 (stereo not drawn) | -16.4% (inactive) | –
CC(C)NC(=O)N1CC[C@@]2(CCCN(C(=O)c3ccco3)C2)C1 | -4.55% (inactive) | –
CCOc1ccc(C(=O)CCN2CCOCC2)cc1 | – | 20.6 µM (active)
Fc1cccc(Cc2c(-c3cccc(Cl)c3)nc3ccc(Br)cn23)c1 | – | 14.6 µM (active)
CCCCNC(=O)Cn1nc(C)c(S(=O)(=O)N2CCOCC2)c1C | 4.34% (inactive) | –
O=C(NNS(=O)(=O)Cc1ccccc1)c1ccc([N+](=O)[O-])cc1 | -9.44% (inactive) | –
COc1ccc(-c2ccc(CN3C(CC(C)C)C(=O)N(Cc4cn(CC5CCCCC5)nn4)CCS3(=O)=O)cc2)cc1 (stereo not drawn) | – | 9.2 µM (active)
CCc1noc(C)c1C(=O)OCC(=O)c1ccc(NC(=O)CC(C)C)cc1 | – | 25.9 µM (active)

Compound | activity change, negative = growth inhibition | Potency
CCNC(=O)Nc1ccc(S(=O)(=O)Nc2cnc(C)nc2C)cc1 | -7.54% (inactive) | –
CCCCCCSc1ccc([C@@H]2[C@@H]3C(=O)N(CC)C(=O)[C@@H]3[C@]3(C(=O)OC)CCCCN23)cc1OC | – | 25.9 µM (active)
Cc1ccc2nc(-c3cccnc3)c(NC3CCCC3)n2c1 | – | 20.6 µM (active)
Cc1c(Cl)cccc1NC(=S)N(Cc1ccccc1)Cc1cccnc1 | -1.9% (inactive) | –
CC(C)c1ccc(NC(=S)NC2CC3C=CC2C3)cc1 (stereo not drawn) | – | 29.1 µM (active)
Cc1ccc2nc(CNC(=O)c3ccccc3)[nH]c2c1 | -0.575% (inactive) | –
CC1O[C@@H](OC2C(O)C(C)O[C@H](OC(=O)[C@]34CCC(C)(C)C[C@H]3C3=CCC5[C@@]6(C)CC(O)C(O[C@@H]7OC(CO)C(O)[C@@H](O)[C@@H]7O)[C@@](C)(C(=O)O)C6CC[C@@]5(C)[C@]3(CO)CC4)C2O[C@H]2OC(C)[C@@H](O[C@@H]3OCC(O[C@@H]4OC(CO)C(O)[C@H](O)C4O)[C@@H](O)[C@@H]3O)[C@H](O)C2O)C(O)C(O)C1O (stereo partly drawn) | -0.939% (inactive) | –
CCCn1c(C)cc(/C=C(\C#N)C(=O)OCC(=O)N(C)c2c(N)n(Cc3ccccc3)c(=O)[nH]c2=O)c1C | -27.5% (inactive) | –
COc1ccc(C23NCCN2C(=O)c2ccccc23)cc1 (stereo not drawn) | 11% (inactive) | –
O=C(NCCc1c[nH]c2ccc(Cl)cc12)c1ccc([N+](=O)[O-])cc1 | -7.74% (inactive) | –
OC(c1ccccc1)(c1ccccc1)C1CCN(CCCOc2ccccc2)CC1 | – | 16.4 µM (active)
CNc1cc(-c2c(C)noc2C)ncn1 | – | 14.6 µM (active)
O=c1[nH]n2c(=O)c3c([nH]c2c1N=Nc1ccccc1)CCC3 | -20.5% (inactive) | –
O=C(CNC(=O)Cc1ccccc1)NCC(=O)OCC(=O)c1ccccc1Cl | -18.5% (inactive) | –
O=C(Oc1ccc(Br)cc1C(=S)N1CCOCC1)c1cccc([N+](=O)[O-])c1 | -19.6% (inactive) | –
COc1cc(OC)c(NC(=O)c2cnc(N3CCCC3)nc2C)cc1Cl | -19.9% (inactive) | –
Cc1ccc(OCC(=O)Oc2ccccc2[N+](=O)[O-])cc1 | 0.798% (inactive) | –
N/C(=N\S(=O)(=O)c1ccc(Cl)cc1)N1CCOCC1 | -5.51% (inactive) | –
Clc1ccc(-c2ncc3ccccn23)c(Cl)c1 | -10.1% (inactive) | –
CC(=O)Nc1nc(C)c(-c2csc(Nc3ccc(S(N)(=O)=O)cc3)n2)s1 | -28.2% (inactive) | –
O=C(NCc1ccccc1)c1onc(CSc2ccncc2)c1C(=O)NCc1ccccc1 | -12.6% (inactive) | –
COCCNc1cc(NCCOC)c([N+](=O)[O-])cc1[N+](=O)[O-] | 13.4% (inactive) | –
CCOC(=O)c1c(C)[nH]c(C(=O)NCCN2CCOCC2)c1C | 14.9% (inactive) | –
COc1ccc(C(=O)Nc2onc3c2CCCC3)cc1 | -21% (inactive) | –
COC(=O)[C@@H]1C[C@@]2(O)[C@H](O)[C@H](O)[C@H](O)C[C@H]2N1Cc1ccc(C(C)(C)C)cc1 | 4.36% (inactive) | –
CC(=O)c1c(C)[nH]c(C(=O)OCC(=O)Nc2c(C)n(C)n(-c3ccccc3)c2=O)c1C | -30% (inactive) | –

Compound | activity change, negative = growth inhibition | Potency
CC(C)[C@H](NC(=O)N1CCn2c1nc1ccccc12)C(=O)NCc1ccc2c(c1)OCO2 | – | inactive
CC1(C(=O)NCc2ccc3c(c2)OCO3)CCN1CCc1ccccc1 (stereo not drawn) | -29.9% (inactive) | –
CCCS(=O)(=O)N1CCC(C(=O)NCCCN(C)Cc2ccccc2)CC1 | -0.239% (inactive) | –
O=C(CCN1CCN(C/C=C/c2ccccc2)CC1)Nc1cccc(F)c1 | 0.43% (inactive) | –
CCOC(=O)c1c(N)sc(C(C)=O)c1C | -22.8% (inactive) | –
CCCCN(CC)CCCNC(=O)CS(=O)(=O)Cc1nc(-c2cccc(OC)c2)oc1C | 3.46% (inactive) | –
Oc1ccc(-c2[nH]ncc2-c2nc3ccccc3s2)c(O)c1 | 10.6% (inactive) | –
CCc1ccccc1NC(=O)CSc1nnc(CCNC(=O)OC(C)(C)C)o1 | -14.5% (inactive) | –
CCOC(=O)c1sc(/N=C/C2=C(O)CC(C)(C)CC2=O)c(C(=O)OCC)c1C | 2.25% (inactive) | –
N#Cc1cccc(OC(=O)c2ccc3c(=O)n4c(nc3c2)CCC4)c1 | -17.1% (inactive) | –
COc1ccc(CN(CC(=O)NC2CCCC2)C(=O)CCC(=O)Nc2cc(C)on2)cc1 | -10.2% (inactive) | –
CC(=O)OCC(=O)C1(O)CCC2C3CC(C)C4=CC(=O)CCC4(C)C3C(O)CC21C (stereo not drawn) | -17.1% (inactive) | –
O=c1c2ccccc2nc2n1C(CSc1ccc(Cl)cc1)CN2 (stereo not drawn) | -10% (inactive) | –
COCCNC(=O)C(c1ccc(C)o1)N(Cc1ccccc1)C(=O)Cn1nnc2ccccc21 (stereo not drawn) | -18.4% (inactive) | –
CCC(=O)c1cn(CCOc2ccccc2OC)c2ccccc12 | – | 23.1 µM (active)
COc1ccc(CNC(=O)CN2C(=O)c3ccccc3S2(=O)=O)cc1 | -24.4% (inactive) | –
O=C(O)C1C2C=CC(O2)C1C(=O)NCCc1cccc(Cl)c1 (stereo not drawn) | -8.8% (inactive) | –
COc1ccccc1-c1cc(C(F)(F)F)nc(S(=O)(=O)CCCC(=O)Nc2ccc(F)cc2F)n1 | – | 3.66 µM (active)
COc1ccc(C)cc1-n1c(-c2ccc(C)cc2)cc2c1CC(C)(C)CC2=O | – | 8.2 µM (active)
CCCCOc1ccc(NC(=O)[C@@H]2CCCN2C(=O)C2CCN(S(=O)(=O)c3ccc(C)cc3)CC2)cc1 | -11.1% (inactive) | –
COc1cc(C(=O)NCCOC(=O)c2cccc(N(C)C)c2)cc(OC)c1OC | -26.7% (inactive) | –
COc1ccc(-c2[nH]ncc2CN(C)Cc2cc(C)[nH]n2)c(F)c1 | -26.4% (inactive) | –
COC(=O)c1cc(C)sc1NC(=O)CC1Nc2ccccc2NC1=O (stereo not drawn) | -15.1% (inactive) | –
O=C(Nc1nonc1-c1ccc(Cl)cc1)c1ccco1 | -16.8% (inactive) | –
O=C(Cc1c(O)c2ccccc2[nH]c1=O)NCc1ccccc1 | -9.23% (inactive) | –

From PubChem BioAssay AID686978 (National Center for Advancing Translational Sciences (NCATS), 2013)
